# Assay results from PubChem BioAssay (NCI).
# Several values for one entry are separate records, joined by “and”; a condition that tells them apart may be missing. Identical values can stand only once. This is part of a sample that, as a whole, favours compounds with a hit. Of some 83,000 tested, about 20% had one in any assay.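 Plates (96-well) were seeded with cells, treated with compound at one concentration, and incubated for 48 hours before percent growth was determined.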 Activity calls are given as the source filed them. The calls were made as follows: active = growth percent below 10; inactive = the rest.
# Assays:
# Assay in all cases: NCI-60 one-dose screen, 48 h (100 = growth as untreated, 0 = no growth, -100 = all killed)
# T-47D breast = test system: T-47D breast
# BT-549 breast = test system: BT-549 breast
# MDA-MB-435 melanoma = test system: MDA-MB-435 melanoma
# SW-620 colon = test system: SW-620 colon
# MCF7 breast = test system: MCF7 breast
# HCT-116 colon = test system: HCT-116 colon
# HCC-2998 colon = test system: HCC-2998 colon
# KM12 colon = test system: KM12 colon
smiles,measurement,setting,value
CNC(=O)c1cc(Oc2ccc(NC(=O)Nc3ccc(Cl)c(C(F)(F)F)c3)cc2)ccn1,growth,T-47D breast; 10 µM unless noted,-8.57% (active) and 7.49% (active)
same,growth,BT-549 breast; 10 µM unless noted,-1.7% (active) and 24.4% (inactive)
same,growth,MDA-MB-435 melanoma; 10 µM unless noted,-27.3% (active) and -35.2% (active)
same,growth,SW-620 colon; 10 µM unless noted,13.5% (inactive) and 5.39% (active)
same,growth,MCF7 breast; 10 µM unless noted,2.9% (active) and 3.7% (active)
same,growth,HCT-116 colon; 10 µM unless noted,0.741% (active) and 9.24% (active)
same,growth,HCC-2998 colon; 10 µM unless noted,-25.4% (active)
same,growth,KM12 colon; 10 µM unless noted,2.65% (active) and -14.7% (active)
CCCCCCCCCCCCCCCc1ccc(Cl)c(O)c1Cl (tested in a mixture with another compound),growth,T-47D breast; 0.25 µM,35.5% (inactive)
same,growth,T-47D breast; 10 µM,85.4% (inactive)
same,growth,BT-549 breast; 0.25 µM,66.2% (inactive)
same,growth,BT-549 breast; 10 µM,103% (inactive)
same,growth,MDA-MB-435 melanoma; 0.25 µM,56% (inactive)
same,growth,MDA-MB-435 melanoma; 10 µM,103% (inactive)
same,growth,SW-620 colon; 0.25 µM,24.4% (inactive)
same,growth,SW-620 colon; 10 µM,101% (inactive)
same,growth,MCF7 breast; 0.25 µM,16.4% (inactive)
same,growth,MCF7 breast; 10 µM,112% (inactive)
same,growth,HCT-116 colon; 0.25 µM,21.4% (inactive)
same,growth,HCT-116 colon; 10 µM,75.7% (inactive)
same,growth,HCC-2998 colon; 0.25 µM,38.6% (inactive)
same,growth,HCC-2998 colon; 10 µM,116% (inactive)
same,growth,KM12 colon; 0.25 µM,46% (inactive)
same,growth,KM12 colon; 10 µM,96.7% (inactive)
CC(C)C(=O)Nc1ccc([N+](=O)[O-])c(C(F)(F)F)c1,growth,T-47D breast; 10 µM unless noted,85.3% (inactive) and 89.6% (inactive)
same,growth,BT-549 breast; 10 µM unless noted,84.7% (inactive) and 85.9% (inactive)
same,growth,MDA-MB-435 melanoma; 10 µM unless noted,87% (inactive) and 99.6% (inactive)
same,growth,SW-620 colon; 10 µM unless noted,93.8% (inactive) and 96.5% (inactive)
same,growth,MCF7 breast; 10 µM unless noted,102% (inactive) and 90% (inactive)
same,growth,HCT-116 colon; 10 µM unless noted,94.8% (inactive) and 92.8% (inactive)
same,growth,HCC-2998 colon; 10 µM unless noted,97.2% (inactive) and 106% (inactive)
same,growth,KM12 colon; 10 µM unless noted,89.3% (inactive) and 98.4% (inactive)
c1ccc2c(CC3=NCCN3)cccc2c1,growth,T-47D breast; 10 µM unless noted,106% (inactive) and 111% (inactive)
same,growth,BT-549 breast; 10 µM unless noted,101% (inactive) and 96.9% (inactive)
same,growth,MDA-MB-435 melanoma; 10 µM unless noted,101% (inactive) and 106% (inactive)
same,growth,SW-620 colon; 10 µM unless noted,107% (inactive) and 110% (inactive)
same,growth,MCF7 breast; 10 µM unless noted,99.4% (inactive) and 102% (inactive)
same,growth,HCT-116 colon; 10 µM unless noted,94.7% (inactive) and 104% (inactive)
same,growth,HCC-2998 colon; 10 µM unless noted,97.5% (inactive) and 103% (inactive)
same,growth,KM12 colon; 10 µM unless noted,109% (inactive) and 111% (inactive)
COc1ccc(S(=O)(=O)N2CCOCC2)cc1NC(=O)c1[nH]c(C)c2c1CCCCC2=O,growth,T-47D breast; 10 µM unless noted,107% (inactive) and 42% (inactive)
same,growth,BT-549 breast; 10 µM unless noted,116% (inactive) and 102% (inactive)
same,growth,MDA-MB-435 melanoma; 10 µM unless noted,105% (inactive) and 35.8% (inactive)
same,growth,SW-620 colon; 10 µM unless noted,103% (inactive) and 67.5% (inactive)
same,growth,MCF7 breast; 10 µM unless noted,91.1% (inactive) and 27.6% (inactive)
same,growth,HCT-116 colon; 10 µM unless noted,109% (inactive) and 101% (inactive)
same,growth,HCC-2998 colon; 10 µM unless noted,102% (inactive) and 69.8% (inactive)
same,growth,KM12 colon; 10 µM unless noted,110% (inactive) and 65% (inactive)
CC[N+](CC)(CC(=O)Nc1c(C)cccc1C)Cc1ccccc1,growth,T-47D breast; 10 µM unless noted,86.9% (inactive) and 95.1% (inactive)
same,growth,BT-549 breast; 10 µM unless noted,63.8% (inactive) and 106% (inactive)
same,growth,MDA-MB-435 melanoma; 10 µM unless noted,94.7% (inactive) and 99.3% (inactive)
same,growth,SW-620 colon; 10 µM unless noted,90.1% (inactive) and 97.1% (inactive)
same,growth,MCF7 breast; 10 µM unless noted,95.7% (inactive) and 99.8% (inactive)
same,growth,HCT-116 colon; 10 µM unless noted,97.3% (inactive) and 100% (inactive)
same,growth,HCC-2998 colon; 10 µM unless noted,102% (inactive)
same,growth,KM12 colon; 10 µM unless noted,101% (inactive) and 88.9% (inactive)
CC1(C)OB(c2ccc(Cn3cc(F)c(=O)[nH]c3=O)cc2)OC1(C)C,growth,T-47D breast; 10 µM,102% (inactive)
same,growth,T-47D breast; 50 µM,49.3% (inactive)
same,growth,BT-549 breast; 10 µM,104% (inactive)
same,growth,BT-549 breast; 50 µM,40.1% (inactive)
same,growth,MDA-MB-435 melanoma; 10 µM,83.6% (inactive)
same,growth,MDA-MB-435 melanoma; 50 µM,4.27% (active)
same,growth,SW-620 colon; 10 µM,95.8% (inactive)
same,growth,SW-620 colon; 50 µM,34.2% (inactive)
same,growth,MCF7 breast; 10 µM,100% (inactive)
same,growth,MCF7 breast; 50 µM,19.1% (inactive)
same,growth,HCT-116 colon; 10 µM,101% (inactive)
same,growth,HCT-116 colon; 50 µM,29.3% (inactive)
same,growth,HCC-2998 colon; 10 µM,104% (inactive)
same,growth,HCC-2998 colon; 50 µM,74.4% (inactive)
same,growth,KM12 colon; 10 µM,99% (inactive)
same,growth,KM12 colon; 50 µM,26.4% (inactive)
CC(C)(C)c1cc(NC(=O)Cc2ccc(-c3cnc4cc(-c5cnn(CCN6CCOCC6)c5)ccc4n3)cc2)no1,growth,T-47D breast; 10 µM,15.6% (inactive)
same,growth,T-47D breast; 30 µM,25.5% (inactive)
same,growth,BT-549 breast; 10 µM,22% (inactive)
same,growth,BT-549 breast; 30 µM,32.9% (inactive)
same,growth,MDA-MB-435 melanoma; 10 µM,19.1% (inactive)
same,growth,MDA-MB-435 melanoma; 30 µM,19.6% (inactive)
same,growth,SW-620 colon; 10 µM,15.5% (inactive)
same,growth,SW-620 colon; 30 µM,18.8% (inactive)
same,growth,MCF7 breast; 10 µM,35.4% (inactive)
same,growth,MCF7 breast; 30 µM,33.8% (inactive)
same,growth,HCT-116 colon; 10 µM,14.9% (inactive)
same,growth,HCT-116 colon; 30 µM,24.3% (inactive)
same,growth,HCC-2998 colon; 10 µM,40.3% (inactive)
same,growth,HCC-2998 colon; 30 µM,39.4% (inactive)
same,growth,KM12 colon; 10 µM,8.46% (active)
same,growth,KM12 colon; 30 µM,9.72% (active)
